# Data taken from PubChem BioAssay (Tox21).
# Where “and” joins values, the source holds several entries; their conditions need not be identical. Equal entries are not always repeated. Calls of active or inactive are those of the source. A call without a number means that no potency is given here. Calls come from the whole dose curve.
# Molecular target: Androgen receptor (Homo sapiens) (UniProt P10275)
# Test: qHTS assay to identify small molecule agonists of the androgen receptor (AR) signaling pathway in the presence of an antagonist (AID 1259381); note: nearly all actives have a fitted effect of over 15% in size
# Conditions: MDA-kb2 MMTV-luciferase, AR agonist + nilutamide, 16 h; series mostly up to 92.4 µM
# Source text: National Center for Advancing Translational Sciences [NCATS] NIH Chemical Genomics Center [NCGC] U.S. Environmental Protection Agency [EPA] National Institutes of Environmental Health Sciences [NIEHS] National Toxicology Program [NTP] Assay overview: Androgen receptor (AR) is an important member of nuclear receptor family. Its signaling plays a critical role in AR-dependent prostate cancer and other androgen related diseases. Considerable attention has been given in the past decades to develop methods to study and screen for the environmental chemicals that have the potential to interfere with metabolic homeostasis, reproduction, developmental and behavioral functions. Therefore AR binding assay for screening against androgen agonists and antagonists can be used to identify potential endocrine disruptors. MDA-kb2 cells (from ATCC, deposited by Wilson et al.) are human breast carcinoma cells that were stably transfected with a luciferase reporter gene under control of the MMTV promoter that contains response elements for both androgen receptor (AR) and glucocorticoid receptor (GR). This particular screening for measuring luciferase reporter gene activity using MDA-kb2 cells against Tox21 10K library compounds is a confirmation study on agonist mode screening in the presence of AR-antagonist compound (Nilutamide) at 3.0uM final concentration.
# Assay Protocol Summary: MDA-kb2 cells (cells cultured without CO2) were dispensed at 3,000 cells/well in 4uL of culture medium into white wall/solid-bottom 1536-well plates (Corning Life Sciences, Corning, NY) using a Multidrop Combi (Thermo Fisher Scientific Inc., Waltham, MA) dispenser. The assay plates were incubated at 37C and 0% CO2 for 5hr. One uL of 3.0uM (final concentration) Nilutamide or assay buffer was added using two separate tips of Flying Reagent Dispenser (FRD, Aurora Discovery, San Diego, CA). Then 23nL of compounds dissolved in DMSO at 15 concentrations and positive controls were transferred to the assay plates using a Pintool station (Wako, San Diego, CA). The assay plates were incubated at 37C and 0% CO2 for 16hr. For luciferase read, 4uL/well ONE-Glo reagent (Promega Corporation, Madison, WI) was added to each well of the assay plates using FRD. After 30min incubation at room temperature, the luminescence signal was measured using a ViewLux plate reader (PerkinElmer, Shelton, CT).
# Potency is the fitted concentration of half-maximal effect.
# Sequence of Androgen receptor (Homo sapiens) (P10275 whole entry, looked up): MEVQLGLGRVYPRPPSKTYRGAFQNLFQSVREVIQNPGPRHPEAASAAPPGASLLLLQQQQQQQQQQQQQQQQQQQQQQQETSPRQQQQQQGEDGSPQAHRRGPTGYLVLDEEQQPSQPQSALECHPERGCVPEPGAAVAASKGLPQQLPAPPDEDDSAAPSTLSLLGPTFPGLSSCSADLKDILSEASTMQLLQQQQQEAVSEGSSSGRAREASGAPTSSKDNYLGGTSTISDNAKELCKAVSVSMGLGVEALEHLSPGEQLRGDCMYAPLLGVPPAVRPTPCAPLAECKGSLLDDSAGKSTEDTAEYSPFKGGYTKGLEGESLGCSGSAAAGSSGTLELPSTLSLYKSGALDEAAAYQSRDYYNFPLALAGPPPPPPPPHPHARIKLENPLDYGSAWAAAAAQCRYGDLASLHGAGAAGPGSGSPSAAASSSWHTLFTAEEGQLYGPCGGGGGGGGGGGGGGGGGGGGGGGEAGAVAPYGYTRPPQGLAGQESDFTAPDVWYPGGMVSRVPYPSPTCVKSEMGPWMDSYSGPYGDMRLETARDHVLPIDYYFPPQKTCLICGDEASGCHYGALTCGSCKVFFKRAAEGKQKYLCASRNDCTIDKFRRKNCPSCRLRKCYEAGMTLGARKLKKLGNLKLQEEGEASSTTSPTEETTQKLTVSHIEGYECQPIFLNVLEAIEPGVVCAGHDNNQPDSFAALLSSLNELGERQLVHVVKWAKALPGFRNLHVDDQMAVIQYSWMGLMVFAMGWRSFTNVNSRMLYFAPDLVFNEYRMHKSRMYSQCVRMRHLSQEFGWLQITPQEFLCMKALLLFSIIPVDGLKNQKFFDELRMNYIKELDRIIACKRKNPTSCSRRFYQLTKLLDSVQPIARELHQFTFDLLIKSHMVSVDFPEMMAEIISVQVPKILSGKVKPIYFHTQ
row,Structure (SMILES),Potency
1,CCCCCCCCCCCCOCCO,inactive
2,O=C(O)c1ccccc1C(c1ccc(O)cc1)c1ccc(O)cc1,inactive
3,CC1CCC(C(C)C)C(O)C1 (centres undefined),inactive
4,CCc1cccc(C)c1N,inactive
5,CC1=C(C)S(=O)(=O)CCS1(=O)=O,inactive
6,Cc1ccc(N(C)C)cc1,inactive
7,C[Si](O[Si](C)(C)C)O[Si](C)(C)C,inactive
8,FC(F)(F)c1ccc(Cl)c(Cl)c1,inactive
9,CC(c1cc2ccccc2s1)N(O)C(N)=O (centres undefined),inactive
10,c1ccc2c(c1)ccc1ccccc12,inactive
11,Nc1cc([N+](=O)[O-])ccc1O,inactive
12,OCCOCCOCCO,inactive
13,C[C@H]1C[C@@H]2[C@H]([C@@H](O)C[C@@]3(C)[C@H]2CC[C@]3(O)C(=O)CO)[C@@]2(C)C=CC(=O)C=C12,54.5 nM (active) and 59.6 nM (active)
14,O=C(O)c1ccc2c(c1)C(=O)OC2=O,inactive
